Each structure is given as a SMILES string. Inconclusive results are not listed. Activity calls are given as the source filed them. Unless noted, calls follow the shape of the dose curve; as a rule, active = well fitted curve in the direction sought with a large enough effect; inconclusive = small, poorly fitted or top-dose-only effect, or another doubt; inactive = no such curve, though single readings can be large; an effect the other way counts as inactive or inconclusive.

Assay [1] can be described thus: qHTS for Inhibitors of the Functional Ribonucleoprotein Complex (vRNP) of Lassa (LASV) Arenavirus: LASV Primary Screen - GLuc reporter signal (AID 1347082; calls by dose curve; tested in HEK293 reporter line; also: % is scaled to controls: 0 for no effect and ±100 for the full control effect; nearly all actives have a fitted effect of over 60% in size).
In assay [2] the target is Glucocorticoid receptor (Homo sapiens) (UniProt P04150). The experiment in a line: qHTS assay for small molecule agonists of glucocorticoid receptor signaling (AID 588532; active = well fitted curve in the direction sought with a large enough effect in the signal ratio, with a control signal flat; the % refers to the signal ratio;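 also: 100% = dexamethasone at 0.1 µM and 0% = DMSO only wells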). Particulars: HeLa MMTV-bla, beta-lactamase ratio, agonist, 18 h; stronger effect = higher value; percent of dexamethasone control, DMSO zero. The method, boiled down:
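Using MMTV-bla HeLa cells in medium with 1% stripped FBS and 25 mM HEPES, compounds were titrated and incubated overnight-length (18 h). Beta-lactamase cleavage of CCF4 was quantified by dual-emission fluorescence.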
(qHTS replaces the single test concentration by a dilution series.)

The nature of assay [3]: qHTS assay for small molecule agonists of retinoid X receptor alpha signaling (AID 588544; calls by dose curve;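 as to activation: 0% = DMSO basal wells and 100% = reference agonist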). Particulars: HEK293T RXRa-UAS-bla, beta-lactamase reporter, 18 h; 530 nm emission.
The target in assay [4] is Retinoic acid receptor RXR-alpha (Homo sapiens) (UniProt P19793). The description is as above.
Chain of Retinoic acid receptor RXR-alpha (Homo sapiens) (P19793 whole entry, looked up): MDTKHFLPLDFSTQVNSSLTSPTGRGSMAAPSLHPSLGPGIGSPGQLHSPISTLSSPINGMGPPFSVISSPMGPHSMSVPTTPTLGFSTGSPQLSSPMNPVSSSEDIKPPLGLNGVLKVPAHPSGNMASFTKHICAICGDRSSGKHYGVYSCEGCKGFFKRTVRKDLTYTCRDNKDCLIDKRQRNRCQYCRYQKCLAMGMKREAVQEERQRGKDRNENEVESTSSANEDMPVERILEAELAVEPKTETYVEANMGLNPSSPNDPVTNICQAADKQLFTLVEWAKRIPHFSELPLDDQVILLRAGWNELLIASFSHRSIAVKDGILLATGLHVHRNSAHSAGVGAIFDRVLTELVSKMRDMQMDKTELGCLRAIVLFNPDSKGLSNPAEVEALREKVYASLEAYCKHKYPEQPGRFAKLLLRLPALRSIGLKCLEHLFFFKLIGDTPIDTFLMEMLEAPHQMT
For assay [5], the target named is Thyroid hormone receptor beta (Homo sapiens) (UniProt P10828). The experiment in a line: qHTS assay for small molecule agonists of thyroid hormone receptor beta signaling (AID 588545; calls by dose curve;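 also: 0% = DMSO only and 100% = 10 nM T3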). In a few lines: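 Efficacy and EC50 values derive from Hill fits of qHTS titration data, normalized to 10 nM T3 and DMSO-only wells. HEK 293 reporter cells were stimulated for 18 hrs at 37 C, with beta-lactamase activity measured by CCF4 fluorescence.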
Chain of Thyroid hormone receptor beta (Homo sapiens) (P10828 whole entry, looked up): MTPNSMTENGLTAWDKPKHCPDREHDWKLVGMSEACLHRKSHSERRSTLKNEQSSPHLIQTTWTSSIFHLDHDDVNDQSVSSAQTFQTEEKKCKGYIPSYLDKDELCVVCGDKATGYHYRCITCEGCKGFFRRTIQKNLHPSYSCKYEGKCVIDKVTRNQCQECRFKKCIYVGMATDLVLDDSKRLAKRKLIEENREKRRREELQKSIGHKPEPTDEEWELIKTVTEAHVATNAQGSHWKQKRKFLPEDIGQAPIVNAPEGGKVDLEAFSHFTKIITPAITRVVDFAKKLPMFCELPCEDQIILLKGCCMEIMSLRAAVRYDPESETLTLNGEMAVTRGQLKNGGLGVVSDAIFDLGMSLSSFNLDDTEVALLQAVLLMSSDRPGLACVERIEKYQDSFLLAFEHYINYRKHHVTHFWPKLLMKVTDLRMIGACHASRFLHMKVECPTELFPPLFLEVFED

Assay [6] can be described thus: qHTS assay for small molecule antagonists of retinoid X receptor alpha signaling (AID 588546; active = well fitted inhibition curve with a large enough effect in the signal ratio, with a control signal flat, not every such curve was filed as active; the % refers to the signal ratio;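 also: cells stimulated with 9-cis-retinoic acid as agonist; % is scaled to controls: 0 for no effect and ±100 for the full control effect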). Particulars: HEK293T RXRa-UAS-bla, beta-lactamase ratio, antagonist mode; measured here: W530 green channel, cytotoxicity proxy. The method, boiled down: (§1)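 Beta-lactamase reporter inhibition, read as CCF4 fluorescence ratio (ex 405, em 460/530 nm) after 2 h at RT. HEK293T UAS-bla cells, 2500/well, were stimulated with 9-cis-RA at 500 or 100 nM final alongside test compound for 18 h at 37 C.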

Assay [7] concerns the target Retinoic acid receptor RXR-alpha (Homo sapiens) (UniProt P19793). The description is as above. Particulars: HEK293T RXRa-UAS-bla, beta-lactamase ratio, antagonist mode. The method, boiled down:
as §1

Assay [8] has as its target Luciferin 4-monooxygenase (Photinus pyralis) (UniProt P08659). The experiment in a line: Biochemical firefly luciferase enzyme assay for NPC (AID 624030).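 Also: purified P. pyralis luciferase at 10 nM with luciferin and ATP substrate; 0% = DMSO and -100% = full luciferase inhibition by PTC124 control; nearly all actives have a fitted effect of over 70% in size.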 The method, boiled down:
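Direct inhibition of firefly luciferase enzyme (10 nM final, 50 mM Tris Acetate) assessed by luminescence within 5 minutes. Percent activity scaled between DMSO and PTC124 positive control, with concentration-effect curves classified by fit quality and response.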

A short description of assay [9]: qHTS assay for small molecule activators of the nuclear factor-kappa B (NF-kB) signaling pathway (AID 651749; active = well fitted activation curve with a large enough effect in the signal ratio; the % refers to the signal ratio; also: % of control where 0% means no effect). Particulars: NF-kB-bla ME-180 cells, beta-lactamase FRET ratio, 16 h; activation: stronger effect = higher value. In a few lines:
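FRET-based beta-lactamase detection in ME-180 cells reports NF-kB response-element-driven transcription following overnight (16 hr) compound treatment.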

Assay [10] addresses Peroxisome proliferator-activated receptor alpha (Homo sapiens) (UniProt Q07869). The experiment in a line: qHTS assay for small molecule agonists of the peroxisome proliferator-activated receptor alpha (PPARalpha) signaling pathway (AID 651778). Also: % of control where 0% means no effect. Particulars: PathHunter PPARalpha complementation, chemiluminescence, 6 h; stronger effect = higher value. The method, boiled down: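 Chemiluminescence from complemented enzyme reported PPARalpha activation in cells after 6 hr of compound treatment at 37 C. The detection reagent was incubated for 60 min at room temperature, and compounds were scored as agonists.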

The nature of assay [11]: qHTS assay for small molecule agonists of the antioxidant response element (ARE) signaling pathway measured by Nrf2-dependant transcriptional activity (AID 720636; active = well fitted curve in the direction sought with a large enough effect in the repeat runs; an effect the other way counts as inactive or inconclusive;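 also: HepG2 cells with an ARE-driven luciferase reporter; % of control where 0% means no effect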). The method, boiled down: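 Attachment 6 hr at 37 C, then compound versus DMSO vehicle for 16 hr in ARE-luc HepG2 cells (1% dialyzed FBS); luminescence recorded 30 min after ONE-Glo addition at room temperature.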

Assay [12] is described as follows: qHTS assay for small molecule agonists of the antioxidant response element (ARE) signaling pathway measured by Nrf2-dependant transcriptional activity - cell viability counter screen (AID 720653; active = well fitted curve in the direction sought with a large enough effect in the repeat runs; an effect the other way counts as inactive or inconclusive; also: % is scaled to controls: 0 for no effect and ±100 for the full control effect). Particulars: ARE-bla HepG2 viability, CellTiter-Glo ATP luminescence, 16 h; max response: stronger effect = lower value. The method, boiled down:
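Cytotoxicity counter screen: intracellular ATP quantified by CellTiter-Glo luminescence in the same ARE-bla HepG2 plates, after 16 h compound exposure and a 2 h beta-lactamase substrate step.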

Assay [13] in a line: qHTS Assay for Identifying Gametocytocidal Compounds (AID 743244).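 Also: % is scaled to controls: 0 for no effect and ±100 for the full control effect; actives lower the fluorescent signal which means gametocytes are killed.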 Particulars: P. falciparum 3D7 stage III-V gametocytes, alamarBlue, 72 h; max response: stronger effect = lower value. The method, boiled down: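 In this qHTS viability screen, late-stage 3D7 gametocytes are incubated with compound for 72 h, then with alamarBlue for 24 h; reduced resorufin fluorescence marks killing.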

Assay [14] is described as follows: qHTS assay for cell viability of HEK293 cells (AID 743288). Also: % is scaled to controls: 0 for no effect and ±100 for the full control effect; nearly all actives have a fitted effect of over 50% in size. Particulars: ATP luminescence (CellTiter-Glo), 18 h; max response: stronger effect = lower value. The method, boiled down: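 Quantitative high-throughput screen: compounds were pinned onto parental HEK293 cells (2,000 per well) after a minimum 5 h settling at 37 C, incubated 18 h at 37 C, and intracellular ATP measured by luciferase luminescence.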

The nature of assay [15]: qHTS assay for cell viability of the p53RE-bla HCT-116 cell line (AID 743292). Also: % is scaled to controls: 0 for no effect and ±100 for the full control effect; nearly all actives have a fitted effect of over 55% in size. The method, boiled down:
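Compound-exposed HCT-116 (p53RE-bla) cells, 4,000 per well, were kept 16 h at 37 C following a 5 h preincubation. Cell number was estimated from total ATP by CellTiter-Glo luminescence read after 30 min at room temperature.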

Assay [16] is described as follows: Primary qHTS for Huh7 cytotoxicity: counterscreen for inhibitors of MERS-S pseudotyped particle cell entry (AID 1479147; calls by dose curve). Particulars: outcome: dose series up to 57.1 µM unless noted.
Assay [17] can be described thus: Primary qHTS for inhibitors of MERS-S pseudo-typed particle cell entry (AID 1479149; calls by dose curve; also: nearly all actives have a fitted effect of over 60% in size).
Assay [18] is described as follows: Primary qHTS for Vero E6 cytotoxicity: counterscreen for inhibitors of SARS-S pseudo-typed particle cell entry (AID 1479150; calls by dose curve). Particulars: outcome: dose series up to 57.1 µM unless noted.
The nature of assay [19]: Cytotoxicity counterscreen for inhibitors of SARS-CoV-2 cell entry (AID 1645845; calls by dose curve; also: nearly all actives have a fitted effect of over 50% in size). In a few lines: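 ATP-content luminescence (ATPLite 1step, 15 min RT) read after 48 h compound exposure of Expi293F cells stably expressing human ACE2; normalized to cells-only wells and media-only wells.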
(In general: A counterscreen serves to expose hits that act by an unwanted route or on another target.)

Assay [20] in a line: Primary qHTS to identify inhibitors of SARS-CoV-2 cell entry (AID 1645846; calls by dose curve; also: nearly all actives have a fitted effect of over 45% in size). Particulars: activity change, negative = inhibition: at 57.1 µM (top of the series) unless noted. The method, boiled down:
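Data are normalized to wells receiving SARS-CoV-2-S pseudoparticles and those given bald particles. Entry signal was luciferase luminescence in stable hACE2 Expi293F cells, 48 hr post-infection, after 1 hr compound pretreatment.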

For assay [21], the target named is Glutathione peroxidase 1 (Homo sapiens) (UniProt P07203). The experiment in a line: Primary qHTS Assay for Inhibitors of Recombinant Selenoprotein Glutathione Peroxidase 1 (GPX1) (AID 1845191). Also: nearly all actives have a fitted effect of over 65% in size. In a few lines:
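NADPH consumption tracked by fluorescence at 340/450 nm between t=0 and t=15 min, room temperature. Final mix: 10 nM GPX1, 100 nM glutathione reductase, 1 mM GSH, 0.5 mM NADPH, 0.5 mM cumene hydroperoxide, 0.01% BSA; 30 min compound–enzyme preincubation.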

In assay [22] the target is Phospholipid hydroperoxide glutathione peroxidase GPX4 (Homo sapiens) (UniProt P36969). The experiment in a line: Primary qHTS Assay for Inhibitors of Recombinant Selenoprotein Glutathione Peroxidase 4 (GPX4) (AID 1845192). Also: % is scaled to controls: 0 for no effect and ±100 for the full control effect; nearly all actives have a fitted effect of over 65% in size. In a few lines: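 NADPH consumption followed by fluorescence at 340/450 nm, t=0 and after 15 min at room temperature. Reaction started with cumene hydroperoxide (0.5 mM final) after 30 min compound–GPX4 preincubation; final 200 nM GPX4, 100 nM GR, 1 mM GSH, 0.5 mM NADPH.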
Chain of Phospholipid hydroperoxide glutathione peroxidase GPX4 (Homo sapiens) (P36969 whole entry, looked up): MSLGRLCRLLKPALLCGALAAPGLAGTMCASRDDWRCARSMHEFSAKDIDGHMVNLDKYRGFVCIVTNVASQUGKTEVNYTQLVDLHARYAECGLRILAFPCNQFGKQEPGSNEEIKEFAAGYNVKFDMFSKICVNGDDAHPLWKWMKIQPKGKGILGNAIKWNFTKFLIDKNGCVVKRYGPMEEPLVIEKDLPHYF

A short description of assay [23]: Drug repurposing screens with cells derived from glioblastoma tumor samples (AID 1345199). Also: % is scaled to controls: 0 for no effect and ±100 for the full control effect; nearly all actives have a fitted effect of over 40% in size. Particulars: GBM patient neurospheres viability, ATP luminescence, 48 h; Potency: tumour line A; series mostly up to 45.9 µM. In a few lines:
(§2)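 Primary testing used CD133+ neurospheres from four GBM patients, seven concentrations, 48 h exposure and ATP-based viability; confirmation added three slower-growing patient lines.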

A further assay concerns astro. The assay is described as above. Particulars: viability, ATP luminescence, 48 h; series mostly up to 45.9 µM. In a few lines: as §2
In assay [24] the target is Nuclear receptor subfamily 1 group I member 2 (Rattus norvegicus) (UniProt Q9R1A7). Description: qHTS assay for small molecule activators of the rat pregnane X receptor (rPXR) signaling pathway (AID 651751; call rule not given here; also: 0% is about no effect). Particulars: rPXR reporter cells, luciferase (One-Glo), 24 h.
Chain of Nuclear receptor subfamily 1 group I member 2 (Rattus norvegicus) (Q9R1A7 whole entry, looked up): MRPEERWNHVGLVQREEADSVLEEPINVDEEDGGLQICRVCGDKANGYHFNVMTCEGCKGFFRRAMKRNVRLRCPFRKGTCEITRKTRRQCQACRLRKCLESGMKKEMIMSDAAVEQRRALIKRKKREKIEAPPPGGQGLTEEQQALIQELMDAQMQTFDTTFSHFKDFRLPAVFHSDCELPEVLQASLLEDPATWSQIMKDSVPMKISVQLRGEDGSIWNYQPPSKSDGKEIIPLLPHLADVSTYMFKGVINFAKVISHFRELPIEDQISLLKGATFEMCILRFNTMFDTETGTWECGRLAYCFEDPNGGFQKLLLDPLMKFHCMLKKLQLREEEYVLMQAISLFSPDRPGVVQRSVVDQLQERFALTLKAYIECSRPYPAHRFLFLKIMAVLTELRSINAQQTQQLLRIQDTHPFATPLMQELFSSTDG
Assay [25] is described as follows: qHTS assay for small molecule activators of the human pregnane X receptor (PXR) signaling pathway (AID 720659; call rule not given here; also: 0% is about no effect).

Chain of Glutathione peroxidase 1 (Homo sapiens) (P07203 whole entry, looked up): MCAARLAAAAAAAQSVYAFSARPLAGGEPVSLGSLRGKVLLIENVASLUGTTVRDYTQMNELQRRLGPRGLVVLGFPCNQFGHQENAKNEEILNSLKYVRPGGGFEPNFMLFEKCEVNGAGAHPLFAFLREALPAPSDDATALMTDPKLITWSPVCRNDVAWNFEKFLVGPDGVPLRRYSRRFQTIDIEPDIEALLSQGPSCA
Chain of Luciferin 4-monooxygenase (Photinus pyralis) (P08659 whole entry, looked up): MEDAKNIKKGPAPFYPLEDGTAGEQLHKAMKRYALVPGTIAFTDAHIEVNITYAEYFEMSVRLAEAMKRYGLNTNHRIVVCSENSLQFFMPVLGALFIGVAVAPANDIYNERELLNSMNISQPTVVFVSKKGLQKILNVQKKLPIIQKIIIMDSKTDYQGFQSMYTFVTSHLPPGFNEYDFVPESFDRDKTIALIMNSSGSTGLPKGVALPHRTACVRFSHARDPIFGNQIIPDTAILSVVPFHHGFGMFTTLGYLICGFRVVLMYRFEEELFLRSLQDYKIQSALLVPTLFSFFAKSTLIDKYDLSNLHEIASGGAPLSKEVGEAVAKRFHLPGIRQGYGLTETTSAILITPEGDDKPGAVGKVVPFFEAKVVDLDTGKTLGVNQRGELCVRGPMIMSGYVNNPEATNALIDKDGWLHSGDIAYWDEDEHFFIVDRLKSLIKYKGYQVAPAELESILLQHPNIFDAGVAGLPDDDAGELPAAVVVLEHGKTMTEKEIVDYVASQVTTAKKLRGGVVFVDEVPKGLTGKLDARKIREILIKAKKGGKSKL
Chain of Glucocorticoid receptor (Homo sapiens) (P04150 whole entry, looked up): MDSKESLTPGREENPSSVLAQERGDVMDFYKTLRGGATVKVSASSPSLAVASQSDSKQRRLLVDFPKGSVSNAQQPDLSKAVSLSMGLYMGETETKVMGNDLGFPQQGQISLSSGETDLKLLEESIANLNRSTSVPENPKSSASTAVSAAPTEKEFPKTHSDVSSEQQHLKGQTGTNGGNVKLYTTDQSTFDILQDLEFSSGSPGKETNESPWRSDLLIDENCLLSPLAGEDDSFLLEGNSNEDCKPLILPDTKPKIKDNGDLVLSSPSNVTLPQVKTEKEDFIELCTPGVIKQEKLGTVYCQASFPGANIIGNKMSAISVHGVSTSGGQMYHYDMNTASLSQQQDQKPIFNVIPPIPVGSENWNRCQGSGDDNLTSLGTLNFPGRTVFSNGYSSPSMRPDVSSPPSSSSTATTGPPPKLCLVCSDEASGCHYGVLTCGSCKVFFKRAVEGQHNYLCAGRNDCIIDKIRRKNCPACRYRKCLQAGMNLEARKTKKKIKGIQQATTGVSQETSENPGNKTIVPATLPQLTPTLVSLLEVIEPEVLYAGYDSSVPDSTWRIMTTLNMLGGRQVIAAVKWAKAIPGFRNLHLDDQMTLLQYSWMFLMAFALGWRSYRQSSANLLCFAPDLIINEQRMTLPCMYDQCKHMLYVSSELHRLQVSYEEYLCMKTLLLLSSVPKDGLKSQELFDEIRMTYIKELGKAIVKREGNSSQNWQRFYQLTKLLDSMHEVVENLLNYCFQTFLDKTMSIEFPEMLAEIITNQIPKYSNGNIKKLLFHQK
Chain of Peroxisome proliferator-activated receptor alpha (Homo sapiens) (Q07869 whole entry, looked up): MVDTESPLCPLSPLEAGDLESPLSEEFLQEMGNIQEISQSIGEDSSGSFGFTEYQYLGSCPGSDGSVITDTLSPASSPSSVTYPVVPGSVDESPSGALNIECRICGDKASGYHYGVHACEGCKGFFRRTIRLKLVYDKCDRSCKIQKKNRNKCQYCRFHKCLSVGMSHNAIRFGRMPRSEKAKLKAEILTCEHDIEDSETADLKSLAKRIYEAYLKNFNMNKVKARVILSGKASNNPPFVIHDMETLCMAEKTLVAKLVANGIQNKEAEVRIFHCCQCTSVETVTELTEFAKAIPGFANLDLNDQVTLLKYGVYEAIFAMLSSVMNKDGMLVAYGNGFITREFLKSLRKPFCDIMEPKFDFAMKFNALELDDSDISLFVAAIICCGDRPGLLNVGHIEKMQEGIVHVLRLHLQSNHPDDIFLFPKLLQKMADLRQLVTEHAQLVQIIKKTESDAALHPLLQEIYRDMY

Regarding `C=C1C(=O)O[C@@H]2C[C@@H](C)[C@H]3C=CC(=O)[C@]3(O)C[C@@H]12`, the Potency result in [1] was “inactive”.
In the case of `COC(=O)c1cc(O)cc(OC)c1Oc1cc(C)cc(O)c1C(=O)O`, the Potency result in [1] is “inactive”.
Consider `OCCN(CCO)CCO`, for which the activation is -3.04% (inactive) in assay [2] and -1.09% (inactive) in [9]. Further, the max response was -6.39% in assay [3]; -16.2% in [6]; -4.54% (inactive) in assay [7]; -0.143% (inactive) in assay [10]; -4.95% (inactive) in assay [12]; 5.27% (inactive) in assay [13]. Further, the figures for the max response in [14] and in [24] were -0.515% (inactive) and -1.5% (inactive), respectively. The compound was called inactive in [4], in [15], in [16], in [18] and in assay [25]. The Potency entry in [5], in assay [8], in [11], in [17], in assay [19] and in [21] was “inactive” throughout. In addition, the Potency entry (in [22]; in assay [23]; in the assay on astro) was “inactive” each time. For the same compound, the activity change, negative = inhibition in assay [20] was -24%.
As to `C[C@]12CCC(=O)C[C@@H]1CC[C@@H]1[C@@H]2CC[C@@]2(C)[C@H]1CC[C@]2(C)O`, the max response in assay [13] was -5.63% (inactive). Moreover, the Potency result (in assay [23]; in the assay on astro) was “inactive” in each case.
